This passage reports activation results from PubChem BioAssay AID697 (Columbia University Molecular Screening Center, 2007).

Molecules are shown by their SMILES. Screen size: about 96,000 compounds; about 100 (0.1%) were called active. For the sample, actives were picked, then their nearest neighbours and some compounds at random. Values without a mark were called inactive.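 The calls were made as follows: active = activation at 2 µM above a set limit, the mean plus 5 SD (cut at about 37% in these data); inactive = the rest.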

In the assay the target is Tyrosine-protein phosphatase non-receptor type 22 (Homo sapiens) (UniProt Q9Y2R2). Put plainly: LYP phosphatase activators, primary screen, biochemical, DiFMUP fluorescence, 2 µM (AID 697). The following applies: recombinant LYP, at 2 µM, hits give high values, 0 = plate median, 100 = signal doubled.
Sequence of Tyrosine-protein phosphatase non-receptor type 22 (Homo sapiens) (Q9Y2R2 whole entry, looked up): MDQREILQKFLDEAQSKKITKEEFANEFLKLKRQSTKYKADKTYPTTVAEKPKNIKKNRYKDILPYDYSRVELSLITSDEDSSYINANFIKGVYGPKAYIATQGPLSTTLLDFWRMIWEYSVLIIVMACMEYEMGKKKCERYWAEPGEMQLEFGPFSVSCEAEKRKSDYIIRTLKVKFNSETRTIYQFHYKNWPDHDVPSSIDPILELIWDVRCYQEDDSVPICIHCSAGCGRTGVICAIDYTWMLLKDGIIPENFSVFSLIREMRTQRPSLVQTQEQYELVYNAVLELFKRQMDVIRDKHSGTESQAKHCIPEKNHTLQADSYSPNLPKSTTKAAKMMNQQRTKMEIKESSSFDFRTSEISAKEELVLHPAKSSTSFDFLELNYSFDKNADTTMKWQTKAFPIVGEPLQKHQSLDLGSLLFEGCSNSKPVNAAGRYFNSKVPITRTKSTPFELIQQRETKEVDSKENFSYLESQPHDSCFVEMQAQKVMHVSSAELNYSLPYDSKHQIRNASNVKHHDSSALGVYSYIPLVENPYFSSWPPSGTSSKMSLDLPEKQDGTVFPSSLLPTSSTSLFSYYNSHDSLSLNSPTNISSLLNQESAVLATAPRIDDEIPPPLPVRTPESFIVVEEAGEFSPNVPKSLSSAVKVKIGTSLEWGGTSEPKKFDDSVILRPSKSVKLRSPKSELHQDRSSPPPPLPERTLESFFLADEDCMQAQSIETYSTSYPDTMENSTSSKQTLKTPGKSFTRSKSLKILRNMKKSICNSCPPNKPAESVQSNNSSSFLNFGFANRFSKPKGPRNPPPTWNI
As to `O=C(Nc1ccc2nc3n(c(=O)c2c1)CCCCC3)c1ccccc1Cl`, the activation is -2.7%.

Regarding `Cc1ccc(NS(=O)(=O)c2c(C)[nH]c(=O)[nH]c2=O)cc1C`, the activation was 0.8%.

For the compound `Cc1nn(Cc2ccc(F)cc2)c(C)c1NC(=O)c1noc2c1CCc1ccccc1-2`, the activation is 7.1%.

For `Cc1ccc(NC(=O)CN2CCc3ccccc3C2)cc1`, the activation is -4.9%.

As for `O=C(Cc1c(O)c2ccccc2[nH]c1=O)NCc1ccccc1`, the activation is 3.6%.

For `Cc1cc(Nc2ccccc2)n(CCC#N)n1`, the activation was -4.9%.

As to `COCCCNC(=O)C1CC(=O)N(CCc2ccccc2)C1` (stereo not drawn), the activation was 3.1%.

Consider `Cc1ccc2[nH]c3c(=O)n(Cc4ccccn4)cnc3c2c1`, for which the activation was -0.9%.

Take `CC(C)C(=O)Nc1cccc(NC(=S)NC(=O)C(c2ccccc2)c2ccccc2)c1`: the activation was -14%.

In the case of `O=C(Nc1ccc2c(c1)CCC2)c1cccc(S(=O)(=O)N2CCN(c3ccc(F)cc3)CC2)c1`, the activation is -11.2%.

For `CCc1ccc(C2C(C#N)=C(N)Oc3n[nH]c(CC(=O)OC)c32)cc1` (stereo not drawn), the activation was 5.3%.

In the case of `CN(C)C(CNC(=O)CCCOc1ccccc1)c1ccco1` (stereo not drawn), the activation was -1%.

Regarding `Cc1cccc(NC(=O)c2ccc(OCC(=O)NCc3ccccc3)cc2)c1C`, the activation is 6%.

On to `O=C(/C=C/c1ccc(Cl)cc1Cl)c1cccnc1`, for which the activation is 2.2%.

On to `Cc1cc(-c2cccs2)nc(-n2cccc2)n1`, for which the activation was 3.4%.

As for `O=C(NC1CCCC1)C(c1ccccn1)N(C(=O)c1csnn1)C1CCCC1` (stereo not drawn), the activation was -2.6%.

Take `CCCc1nc2oc3c(OCC)ncnc3c2c2c1COC(C)(C)C2`: the activation was -1.3%.

Turning to `O=C(Nc1ccccc1F)c1cc(S(=O)(=O)N2CCCCC2)cs1`, the activation is -4.2%.

As to `C=CCn1c(Oc2ccc(C(=O)OC)cc2)nc2c1c(=O)n(C)c(=O)n2C`, the activation was -3.9%.

Consider `O=S(=O)(c1cccc2nonc12)N1CCN(c2cccc(Cl)c2)CC1`, for which the activation is 8.3%.

With `Clc1ccc(-n2nnnc2-c2cnc(-c3ccccn3)nc2-c2cccs2)cc1`, the activation is 3.1%.

Take `O=C(Cc1ccc2c(c1)CCCC2)Nc1ccccc1Cl`: the activation was 5.5%.

With `Cc1ccc(-n2c(=O)c(C#N)cc3c(=O)n4ccccc4nc32)cc1C`, the activation is 5.7%.

Regarding `CCc1ccc(C(=O)CSc2nnc(C)c(=O)[nH]2)cc1`, the activation is -2.7%.

Take `COc1cc2c(cc1OC)C(C(C)C)=NC(C)(C)C2`: the activation is 12.3%.

Consider `Cc1noc(C)c1CSCC(=O)Nc1nc2ccc(Oc3ccccc3)cc2s1`, for which the activation is 1.8%.

On to `CN(C)c1ccc(NC(=S)N(CCc2ccccc2)C2CC(=O)N(c3c(Cl)cccc3Cl)C2=O)cc1` (stereo not drawn), for which the activation was -8.5%.

As for `Cc1ccccc1NC(=O)c1cc(S(=O)(=O)N2CCOCC2)cs1`, the activation was 38% (active).
